Results from PubChem BioAssay AID1259421 (Broad Institute, 2018).
Several values for one entry are separate records, joined by “and”; a condition that tells them apart may be missing. Equal entries are not always repeated. In all, about 6,400 compounds went through this assay and about 610 (9.5%) were called active. Rule as the data show it: active = activity change below about -70%; inconclusive = no clear call, values can overlap the other calls; inactive = above that. This excerpt belongs to a sample that is enriched for actives. Some structures have more than one record in an assay (separate samples or runs), and their calls can disagree.

Test: Toxoplasma gondii ME49Luc growth in HeLa cells, luciferase, no IFN-y, primary screen (AID 1259421)
Conditions: T. gondii ME49Luc in HeLa, 72 h, stronger effect = lower value, concentration not given here
For `CC/C(=C(\c1ccccc1)c1ccc(OCCN(C)C)cc1)c1ccccc1`, the activity change, negative = inhibition was 13.1% (inactive) and -14.7% (inactive) and -6.44% (inactive).
With `COC(=O)[C@H](NC(=O)c1cc(-c2ccccc2)nc2ccccc12)c1ccccc1` the activity change, negative = inhibition was 9.5% (inactive) and 19.2% (inactive).
With `CC(=O)OCC(=O)[C@@]1(O)CCC2C3CCC4=CC(=O)C=C[C@]4(C)[C@@]3(F)[C@@H](O)C[C@@]21C` (some centres not stated) the activity change, negative = inhibition was -18.2% (inactive).
In the case of `OCCNCCCOc1cccc(Cl)c1Cl`, the activity change, negative = inhibition is reported as -43.4% (inactive) and 19.3% (inactive).
With `O=c1[nH]c2cc(Cl)c(Cl)cc2[nH]c1=O` the activity change, negative = inhibition was -86.2% (active).
In the case of `COC(=O)C1C(O)CCC2CN3CCc4c([nH]c5ccccc45)C3CC21` (configuration not stated), the activity change, negative = inhibition is reported as 6.81% (inactive).
With `Nc1ncnc2c1c(-c1cnc3[nH]ccc3c1)nn2C1CCCC1` the activity change, negative = inhibition was -82.4% (active).
With `CCCCC[C@H](O)/C=C/C=C\C/C=C\C/C=C\CCCC(=O)O` the activity change, negative = inhibition was -37.7% (inactive).
For `CCC(CC)C(c1ccc(Nc2nc3ccccc3s2)cc1)n1cncn1` (configuration not stated), the activity change, negative = inhibition was 4.5% (inactive).
For `CC1CCC(C(=O)N(c2cc(C#CC(C)(C)C)sc2C(=O)O)C2CCC(O)CC2)CC1` (configuration not stated), the activity change, negative = inhibition was 16.2% (inactive).
For `C[C@@H](Oc1cc(-c2cnn(C3CCNCC3)c2)cnc1N)c1c(Cl)ccc(F)c1Cl`, the activity change, negative = inhibition was -43.1% (inactive) and -79.1% (active).
With `COc1cccc(C=NC=Nc2cccc(OC)c2)c1` the activity change, negative = inhibition was 10.3% (inactive).
With `O=C(O)c1ccc(N2C(=O)/C(=C/c3ccc(-c4ccc([N+](=O)[O-])cc4)o3)C=C2c2ccccc2)cc1` the activity change, negative = inhibition was 14.9% (inactive).
With `C#Cc1cnc2[nH]c(=O)n(C(CC)CC)c2n1` the activity change, negative = inhibition was 0.376% (inactive).
For `Cc1cc(OCC(=O)O)cc(C)c1Cc1ccc(O)c(C(C)C)c1`, the activity change, negative = inhibition was 1.47% (inactive).
With `CC[C@H](CO)Nc1nc(NCc2ccc(-c3ccccn3)cc2)c2ncn(C(C)C)c2n1` the activity change, negative = inhibition was -75.6% (active).
For `CCCCNCC1COc2ccccc2O1` (configuration not stated), the activity change, negative = inhibition was 0.699% (inactive).
With `NC(=S)N/N=C/c1ccncc1` the activity change, negative = inhibition was 6.58% (inactive).
For `Nc1nc(-c2ccc(Cl)c(Cl)c2)c(-c2ccncc2)s1`, the activity change, negative = inhibition was -9.5% (inactive).
In the case of `CCN(CC)CCN(Cc1ccc(-c2ccc(C(F)(F)F)cc2)cc1)C(=O)Cn1c(SCc2ccc(F)cc2)nc(=O)c2c1CCC2`, the activity change, negative = inhibition is reported as -77.9% (active).
With `N[C@@H]1CCCC[C@H]1N.O=C(O)C(=O)O.[Pt]` the activity change, negative = inhibition was 10.5% (inactive).
With `CS(=O)(=O)NC(=O)CCC/C=C\C[C@H]1C(=O)C[C@@H](O)[C@@H]1/C=C/[C@@H](O)COc1ccccc1` the activity change, negative = inhibition was 0.217% (inactive).
With `Nc1[nH]c(=O)ncc1F` the activity change, negative = inhibition was 8.39% (inactive) and -90.4% (active).
In the case of `CC(C)CC1C(=O)N2CCC[C@H]2C2(O)O[C@](NC(=O)C3C=C4c5cccc6[nH]c(Br)c(c56)C[C@H]4N(C)C3)(C(C)C)C(=O)N12` (some centres not stated), the activity change, negative = inhibition is reported as -3.42% (inactive).
With `Cc1cccc(-c2[nH]ncc2-c2ccc3ncccc3n2)n1` the activity change, negative = inhibition was -16% (inactive).
In the case of `C=C[C@]1(C)C[C@@H](OC(=O)CSC2C[C@H]3CC[C@@H](C2)N3C)[C@]2(C)[C@H](C)CC[C@]3(CCC(=O)[C@H]32)[C@@H](C)[C@@H]1O` (some centres not stated), the activity change, negative = inhibition is reported as -18.6% (inactive).
For `COc1ccc(C(=O)Nc2c(Cl)cncc2Cl)cc1OC1CCCC1`, the activity change, negative = inhibition was 3.75% (inactive).
With `O=C(CN1CCNCC1)NC1CCCCC1` the activity change, negative = inhibition was -5.36% (inactive).
With `O=C(c1ccc(OCCN2CCCCC2)cc1)c1c(-c2ccc(O)cc2)sc2cc(O)ccc12` the activity change, negative = inhibition was -9.78% (inactive) and -5.73% (inactive).
With `CCCCOc1ccc(C(=O)CCN2CCCCC2)cc1` the activity change, negative = inhibition was 1.11% (inactive).
For `c1ncc(CC2CCNCC2)[nH]1`, the activity change, negative = inhibition was 9.05% (inactive) and 12.6% (inactive).
In the case of `CN1C[C@H](C(=O)N[C@]2(C)O[C@@]3(O)[C@@H]4CCCN4C(=O)[C@H](Cc4ccccc4)N3C2=O)C[C@@H]2c3cccc4[nH]cc(c34)C[C@H]21`, the activity change, negative = inhibition is reported as 5.44% (inactive) and 2.08% (inactive).
For `CCC1(c2ncc[nH]2)Cc2ccccc2O1` (configuration not stated), the activity change, negative = inhibition was 15% (inactive) and -0.683% (inactive).
In the case of `C=C1/C(=C\C=C2/CCC[C@]3(C)[C@@H]([C@H](C)CCCC(C)(C)O)CC[C@@H]23)C[C@@H](O)C[C@@H]1O`, the activity change, negative = inhibition is reported as -69.8% (inactive) and 11.1% (inactive).
With `C=C[C@]1(C)C[C@@H](OC(=O)CSC(C)(C)CNC(=O)[C@H](N)C(C)C)[C@@]2(C)[C@H](C)CC[C@]3(CCC(=O)[C@H]32)[C@@H](C)[C@@H]1O` the activity change, negative = inhibition was -20.2% (inactive).
For `CN(C)CCC1(c2ccc(Cl)cc2)Cc2ccccc2C(=O)O1` (configuration not stated), the activity change, negative = inhibition was 24.4% (inactive) and 4.82% (inactive).
In the case of `CN(C)CCOC(=O)COc1ccc(Cl)cc1`, the activity change, negative = inhibition is reported as 4.1% (inactive) and 6.57% (inactive).
For `COc1ccccc1N1CCN(CCCCN2C(=O)CCC2=O)CC1`, the activity change, negative = inhibition was -10.5% (inactive) and 6.09% (inactive).
In the case of `O=C(O)CC(O)(CC(=O)O)C(=O)O`, the activity change, negative = inhibition is reported as -79.3% (active).
In the case of `CN1CCCC(CN2c3ccccc3Sc3ccccc32)C1` (configuration not stated), the activity change, negative = inhibition is reported as 11.8% (inactive) and 21.2% (inactive).
For `N#Cc1cc(I)c(O)c([N+](=O)[O-])c1`, the activity change, negative = inhibition was 10.2% (inactive).
For `CN1CC[C@H](c2c(O)cc(O)c3c(=O)cc(-c4ccccc4Cl)oc23)[C@H](O)C1`, the activity change, negative = inhibition was -83.7% (active).
In the case of `CN(C)c1ccc(C(=C2C=CC(=[N+](C)C)C=C2)c2ccc(N(C)C)cc2)cc1`, the activity change, negative = inhibition is reported as -90.8% (active) and -81% (active).
In the case of `O=C(O)C1/C(=C\CO)OC2CC(=O)N21` (configuration not stated), the activity change, negative = inhibition is reported as 6.21% (inactive).
In the case of `COc1c2ccoc2cc2oc(C)cc(=O)c12`, the activity change, negative = inhibition is reported as 0.747% (inactive).
In the case of `NCCCCCc1cnc[nH]1`, the activity change, negative = inhibition is reported as 11% (inactive).
With `CCc1c2c(nc3ccc(OC(=O)N4CCC(N5CCCCC5)CC4)cc13)-c1cc3c(c(=O)n1C2)COC(=O)[C@]3(O)CC` the activity change, negative = inhibition was 8.52% (inactive).
In the case of `O=c1[nH]cnc2nc[nH]c12`, the activity change, negative = inhibition is reported as 7.14% (inactive).
In the case of `NC(=O)Nc1cc(-c2cccc(F)c2)sc1C(=O)N[C@H]1CCCNC1`, the activity change, negative = inhibition is reported as -74.8% (active) and -87.7% (active).
With `Cc1ccc(-c2csc(NC(=O)c3ccccc3)n2)c(C)c1` the activity change, negative = inhibition was 73.8% (inactive).
In the case of `C[C@H](N)C(=O)N[C@@H](C)P(=O)(O)O`, the activity change, negative = inhibition is reported as 9.38% (inactive).
With `CO[C@H]1C[C@H](O[C@H]2[C@H](C)[C@@H](OC3O[C@H](C)C[C@H](N(C)C)[C@H]3OC(C)=O)[C@@H](C)C[C@]3(CO3)C(=O)[C@H](C)[C@@H](OC(C)=O)[C@@H](C)[C@@H](C)OC(=O)[C@@H]2C)O[C@@H](C)[C@@H]1OC(C)=O` (some centres not stated) the activity change, negative = inhibition was 5.2% (inactive).
For `O=c1c(OC2OC(CO)C(O)C(O)C2O)c(-c2ccc(O)c(O)c2)oc2cc(O)cc(O)c12` (configuration not stated), the activity change, negative = inhibition was -1.42% (inactive).
With `COCC(=O)O[C@]1(CCN(C)CCCc2nc3ccccc3[nH]2)CCc2cc(F)ccc2[C@@H]1C(C)C` the activity change, negative = inhibition was -74.4% (active) and -72.6% (active).
In the case of `CC(C)Cn1cnc2c1c(=O)n(C)c(=O)n2C`, the activity change, negative = inhibition is reported as 12.6% (inactive).
In the case of `N#Cc1cc(-c2n[nH]c(-c3ccncc3)n2)ccn1`, the activity change, negative = inhibition is reported as 17.6% (inactive).
For `CNC(=O)[C@@H](c1ccccc1)N1CCc2cc(OC)c(OC)cc2[C@@H]1CCc1ccc(C(F)(F)F)cc1`, the activity change, negative = inhibition was 7.93% (inactive).
In the case of `CN(C)CCCCC(=O)Nc1ccc(NC(=S)NC(=O)c2ccc(C(C)(C)C)cc2)cc1`, the activity change, negative = inhibition is reported as 78.2% (inactive).
For `CCOC(=O)c1cnc[nH]1`, the activity change, negative = inhibition was 7.3% (inactive).
In the case of `COC(=O)C(CCCN=C(N)N)NC(=O)CCCc1c(-c2ccccc2)[nH]c2c(F)cc(F)cc12` (configuration not stated), the activity change, negative = inhibition is reported as 11.7% (inactive).
For `Clc1cccc(C=NC=Nc2cccc(Cl)c2)c1`, the activity change, negative = inhibition was -3.22% (inactive).
With `N#C/C(=C/c1ccc(O)c(O)c1)C(=O)OCCc1cccs1` the activity change, negative = inhibition was 11.8% (inactive).
With `O=C(O)c1cc(=O)c2ccccc2[nH]1` the activity change, negative = inhibition was 7.07% (inactive).
With `O=C(CNC(=O)c1ccc(Cl)cc1)NO` the activity change, negative = inhibition was 36.3% (inactive).
With `O=C(O)Cc1ccc2c(c1)C(=O)c1ccccc1CO2` the activity change, negative = inhibition was 19.3% (inactive).
For `CN(Cc1cnc2nc(N)nc(N)c2n1)c1ccc(C(=O)N[C@@H](CCC(=O)O)C(=O)O)cc1`, the activity change, negative = inhibition was -80.9% (active) and -28.7% (inactive).
In the case of `FC(F)(F)c1ccc(/C=C/c2nc(COc3ccc(CCCCn4ccnn4)cc3)co2)cc1`, the activity change, negative = inhibition is reported as -18% (inactive).
For `COC(=O)Nc1nc2ccc(C(=O)c3ccc(F)cc3)cc2[nH]1`, the activity change, negative = inhibition was -64.8% (inactive).
In the case of `CC#CC1(O)CCC2C3CCC4=CC(=O)CCC4=C3C(c3ccc(N(C)C)cc3)CC21C` (configuration not stated), the activity change, negative = inhibition is reported as 32.4% (inactive).
For `C[C@@H]1COC(Nc2ccc3ncnc(Nc4ccc(OCc5nccs5)c(Cl)c4)c3c2)=N1`, the activity change, negative = inhibition was -65.9% (inactive).
With `O=C1NC(=O)C(c2cnc3ccccn23)=C1c1cn2c3c(cc(F)cc13)CN(C(=O)N1CCCCC1)CC2` the activity change, negative = inhibition was -84.1% (active).
For `Cc1ccc2c(c1)C(=O)C1(O)CCN(c3ccccc3)C1=N2` (configuration not stated), the activity change, negative = inhibition was 12.8% (inactive).
For `CN(CCOP(=O)(O)O)C(=N)N`, the activity change, negative = inhibition was 22.7% (inactive) and 1.51% (inactive).
For `NC(N)=NCCNS(=O)(=O)c1cccc2cnccc12`, the activity change, negative = inhibition was 0.419% (inactive) and 15.9% (inactive).
With `Oc1cc2c(c(Cl)c1O)CCNC[C@@H]2c1ccccc1` the activity change, negative = inhibition was -18.1% (inactive).
For `CCCCCCCCCCCCC/C=C/[C@@H](O)[C@H](CO)NC(C)=O`, the activity change, negative = inhibition was 16.6% (inactive).
With `O=C1NCc2c1c1c3ccccc3[nH]c1c1[nH]c3ccccc3c21` the activity change, negative = inhibition was 2.85% (inactive).
